Hits are enriched below; roughly 0.84% of the tested compounds scored in any of these assays.
PPARg SRC2 recr: promotes SRC-2 coactivator recruitment by human PPARgamma; hit rate 0.34% among 200,000; AID 1032; PPARgamma LBD-SRC-2 recruitment, biochemical; activation, % at 8 µM; in the data active = activation above about 22%;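 note: 0% = vehicle and 100% = reference agonist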
PPARg SRC-3 ag: PPARgamma-driven SRC-3 recruitment agonism; P37231; biochemical PPARgamma/SRC-3 coactivator recruitment assay; activation, % at 8 µM; hit rate 0.26% among 200,000; in the data active = activation above about 23%;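 note: 0% = DMSO and 100% = reference agonist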
SRC3 TRFRET art: TR-FRET artefact, counter-screen to PPARgamma/SRC-3 agonist assay; hit rate 0.39% among 99,000; PPARgamma/SRC-3 format; stronger effect = higher value; TR-FRET ratio at 8 µM
SRC1 TRFRET art: TR-FRET artefact, counter-screen to PPARgamma/SRC-1 agonist assay; TR-FRET detection artefact counter-screen, emission ratio; stronger effect = higher value; TR-FRET ratio at 8 µM; hit rate 0.34% among 99,000; in the data active = TR-FRET ratio above about 2300
PPARg SRC1 recr: PPARgamma-driven SRC-1 recruitment agonism; PPARgamma-SRC-1 coactivator recruitment biochemical assay; P37231; hit rate 0.41% among 200,000; activation, % at 8 µM; in the data active = activation above about 19%;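 note: 0% = DMSO and 100% = reference agonist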
TR-FRET SRC-2 ct: flags TR-FRET format artefacts in PPARgamma SRC-2 recruitment agonist screen. TR-FRET artefact counter-screen; stronger effect = higher value. AID 1049. hit rate 0.4% among 200,000. TR-FRET ratio at 8 µM
PPARg SRC2 ag: confirmation of agonists of SRC-2 recruitment by human PPARgamma; shares compounds with PPARg SRC-3 ag; biochemical SRC-2 recruitment by PPARgamma; activation, % at 8 µM; hit rate 52% among 790; AID 1297; in the data active = activation above about 22%;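 note: 0% = vehicle alone and 100% = reference agonist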
PPARg SRC1 ag: confirmation of agonists of SRC-1 recruitment by human PPARgamma; shares compounds with PPARg SRC-3 ag; PPARgamma–SRC-1 coactivator recruitment biochemical assay; activation, % at 8 µM; hit rate 43% among 790; AID 1300; in the data active = activation above about 20%;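 note: 0% = vehicle wells and 100% = reference agonist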
PPARg SRC3 conf: human PPARgamma SRC-3 recruitment agonism, confirmation | shares compounds with PPARg SRC-3 ag | biochemical PPARgamma-SRC-3 coactivator recruitment, agonist mode | activation, % at 8 µM | hit rate 29% among 790 | AID 1301; in the data active = activation above about 24%;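 note: 0% = vehicle wells and 100% = reference agonist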
Active calls of the source: *; · = not tested or not shown. Cut-off read from the data, not from the text of the source, unless noted: active = TR-FRET ratio above about 2000; inactive = the rest.

SMILES	PPARg SRC2 recr	PPARg SRC-3 ag	SRC3 TRFRET art	SRC1 TRFRET art	PPARg SRC1 recr	TR-FRET SRC-2 ct	PPARg SRC2 ag	PPARg SRC1 ag	PPARg SRC3 conf
COc1ccc(Cl)cc1-c1n[nH]c(=S)o1	103.6*	118.8*	·	·	56.9*	3750*	71.7*	50.5*	48.8*
CCCN1C=CC(=C/C=C(\C#N)C(=O)OCC)C=C1	19.5	13.8	·	·	16.9	1797	·	·	·
COc1cc(/C=C/C(=O)Nc2nc3ccc(S(=O)(=O)NC(C)C)cc3s2)cc(OC)c1OC	22.8*	1.3	1648	1944	14.1	1783	1.6	-1.4	-0.9
Cc1ccc2nc(N3CCN(C)CC3)c(C#N)cc2c1	-4.3	-2.5	·	·	2.8	1378	·	·	·
CCOC(=O)c1c(NC(=O)CSc2nc3cc(Cl)ccc3s2)sc(C(C)=O)c1C	7.7	4.9	1545	1894	2.3	1636	·	·	·
CC(C)N(C(=O)Cn1cc(SCC(=O)NCC2CCCO2)c2ccccc21)C(C)C (stereo not drawn)	1.2	1.8	1645	1859	0.7	1473	·	·	·
C=CCNC(=S)NNC(=O)c1ccc(=O)n(Cc2ccc(Cl)cc2Cl)c1	1.1	30.6*	1621	1846	13.8	1605	7.9	10.4	18.8
CCn1c(CNC(=O)Cc2ccc(OC)cc2)nnc1SCCOc1ccccc1	-2.1	0.6	·	·	3.0	1574	·	·	·
COc1cc2c(cc1OC)C1=NC(=O)CN1C(SCc1ccccc1C)=N2	26.6*	20.9	·	·	14.0	1965	28.0*	18.2	19.0
